# Test results as given in PubChem BioAssay (Tox21).
# Records with an inconclusive call do not appear. A number with no mark means an inactive call. The source made the active and inactive calls. The call rests on the fitted dose curve; in most records, active means well fitted cell-killing curve with a large enough effect in the repeat runs; inconclusive means weak or mixed curves, or effect the other way; inactive means flat fitted curve, though single readings scatter.
# Assay: qHTS assay to identify small molecule agonists of the androgen receptor (AR) signaling pathway in the presence of an antagonist - cell viability counter screen (AID 1259379); further: nearly all actives have a fitted effect of over 25% in size;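 on activity change, negative = cytotoxicity: MDA-kb2 human breast cancer cells carrying an MMTV luciferase reporter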
# Conditions: MDA-kb2 viability, CellTiter-Fluor, 16 h; series mostly up to 92.4 µM; activity change, negative = cytotoxicity: at the top concentration
# Method in brief: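 Cells: MDA-kb2 (MMTV-luc, AR and GR elements), 3,000/well, 5 hr settle. Added: nilutamide 3.0uM final, then compounds (15 conc.). Incubation: 16 hr, 37C, no CO2. Read-out: CellTiter-Fluor, 1 hr, fluorescence.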
# On the % scale 0 is the no-effect control and ±100 the full control effect; potency means the concentration at half of the fitted maximal effect.
SMILES,"activity change, negative = cytotoxicity",Potency
CCOC(=O)[C@@](C)(N)Cc1ccc(O)c(O)c1,-0.404% [at 42.5 µM],
CCC(=O)CC(C)CC (centres undefined),0.759% [at 0.35 µM],
CCCCCCCCC(C)=O,-0.927%,
CCCCCCCCCCc1ccccc1,-2.72%,
Nc1cc(Cl)c([N+](=O)[O-])cc1O,,48.2 µM (active)
C/C=C/C(=O)Oc1c(CCCCCC(C)C)cc([N+](=O)[O-])cc1[N+](=O)[O-],,15.4 µM (active)
COC(=O)C1=C(C)NC(C)=C(C(=O)OCCCN2CCC(c3ccccc3)(c3ccccc3)CC2)C1c1cccc([N+](=O)[O-])c1 (centres undefined),,29.8 µM (active)
CC(COC(=O)c1ccccc1)OC(=O)c1ccccc1 (centres undefined),-2.97%,
C(=C/c1ccccc1)/c1ccccc1,1.66%,
c1cc[nH]c1,1.51%,
CCCCCCCCCCCCN(CCO)CCO,,60.9 µM (active)
Clc1nc2ccccc2s1,1.7%,
OCCC(O)CO (centres undefined),-0.974%,
NCCCCCCNCCCCCCN,-1.82%,
O=C1NCCN1CCN1CCC(c2cn(-c3ccc(F)cc3)c3ccc(Cl)cc23)CC1,,15 µM (active)
Cc1c(C(=O)O)cccc1[N+](=O)[O-],-0.328%,
O=C(O)c1cccc(Cl)n1,-0.0921%,
CCCCCCCCCCCCCCCC,0.14%,
CC=O,,1.28 µM (active)
CCO[Si](C)(C)OCC,6.34%,
O=C=NCc1cccc(CN=C=O)c1,-5.15% [at 19 µM],
NC(=O)c1nc(-c2cccc(-c3cc(F)ccc3OCC(F)(F)C(F)(F)F)c2)n[nH]1,-11.9%,
CO[Si](CCC1CCC2OC2C1)(OC)OC (centres undefined),0.0188%,
ClC/C=C\CCl,0.447%,
